The structures appear in SMILES notation. Results filed as inconclusive are left out. Where a call stands in place of a potency, no number is given. Activity calls are given as the source filed them. The call rests on the fitted dose curve; in most records, active means well fitted inhibition curve with a large enough effect; inconclusive means small, poorly fitted or top-dose-only effect; inactive means flat fitted curve, though single readings scatter.

The target in this experiment is Aldehyde dehydrogenase, mitochondrial (Homo sapiens) (UniProt P05091). The experiment is described as follows: qHTS for Inhibitors of the Aldehyde Dehydrogenase Family (ALDH2) Primary screen (AID 2061308). Further: nearly all actives have a fitted effect of over 55% in size. The conditions noted are these: ALDH2 enzyme inhibition qHTS, 1536-well; series mostly up to 56 µM.
As to `O=C(Nc1nc(-c2ccccc2)cs1)c1ccncc1NS(=O)(=O)c1cccs1`, the Potency entry was “inactive”.
In the case of `COc1ccc(C2Nc3ccccc3C(=O)N2Cc2cccnc2)cc1COc1c(C)cccc1C` (stereo not given) it was “inactive”.
As to `Cc1cc(C)nc(NC(=S)N2CCN(c3noc4ccccc34)CC2)c1`, the Potency entry is “inactive”.
With `COc1cc(-c2nc(Nc3ccc(F)c(F)c3)c3ccccc3n2)cc(OC)n1`, the Potency result was “inactive”.
To `O=C(CSc1nnc(-c2cccc([S+](=O)([O-])N3CCCC3)c2)n1-c1ccccc1)Nc1cccc(C(F)(F)F)c1` belongs “inactive”; to `Cc1cc2c(s1)c1cnn(Cc3c(Cl)cccc3Br)c(=O)c1n2C`, “inactive”.
On to `NC(=O)C1CCN(c2nccc(-c3ccc(Br)cc3)n2)CC1`, for which the Potency entry was “inactive”.
Consider `Cc1cc(C)nc(NC(=S)N2CCN(c3ccc4occc4c3)CC2)c1`, for which the Potency entry is “inactive”.
For `COc1ccc(C(=O)Nc2ccc(-c3nc4ccccc4[nH]3)cc2)cc1C(F)(F)F`, the Potency result was “inactive”.
For the compound `C=CC1C(OC2OC(CO)C(O)C(O)C2O)OC=C2C(=O)N3C(C(=O)O)Cc4c([nH]c5ccccc45)C3CC21` (stereo not given), the Potency result was “inactive”.
With `O=C(Nc1ccc(Cl)c(Cl)c1)Nc1nnc(-c2cccnc2)s1`, the Potency result was “inactive”.
For `O=C(c1c(F)cccc1F)N1CCN(S(=O)(=O)c2ccc3c(c2)OCCO3)CC1`, the Potency result is “inactive”.
For the compound `O=[S+]([O-])(c1ccc2c(c1)OCCO2)N1CCN([S+](=O)([O-])c2cc(Cl)ccc2F)CC1`, the Potency result is “inactive”.
To `Cc1ccc(S(=O)(=O)Nc2ccccc2C(=O)Nc2nc(-c3ccc(Cl)cc3)cs2)cc1` belongs “inactive”; to `Cn1ccc2cc(-c3ccc4ncnc(NCc5ccc6c(c5)OCO6)c4c3)ccc21`, “inactive”.
Consider `COc1ccc(C(=O)Nc2nnc(-c3ccco3)o2)cc1OC`, for which the Potency result is “inactive”.
In the case of `CC(C)CN1CCN(C(=O)COC(=O)c2ccc(S(C)(=O)=O)c([N+](=O)[O-])c2)CC1`, the Potency result is “inactive”.
Take `Cn1cc2ccc(-c3ccc4ncnc(NCc5cccs5)c4c3)cc2n1`: the Potency result is “inactive”.
Take `O=S(=O)(Nc1nccs1)c1ccc(NCc2ccccc2O)cc1`: the Potency entry was “inactive”.
For `Cc1ccc(C)c(OCCn2c(CCNC(=O)C3CCCCC3)nc3ccccc32)c1`, the Potency entry is “inactive”.
As for `CC1=C(C(=O)Nc2nc3ccccc3s2)C(c2nn(C)cc2Cl)N=C(Nc2nc3ccccc3o2)N1` (stereo not given), the Potency entry is “inactive”.
Regarding `O=C(NCCCCN1CCN(c2cccc(Cl)c2Cl)CC1)c1cc2ccccc2s1`, the Potency entry was “inactive”.
Consider `CCCc1cc(F)c(S(=O)(=O)N2CCN(S(=O)(=O)c3ccc4c(c3)OCCO4)CC2)cc1F`, for which the Potency result was “inactive”.
With `CC(C)(N)C(=O)Nc1ccc(Cl)cc1C(=O)c1ccc[nH]1`, the Potency entry was “inactive”.
Consider `NC(=O)c1ccc(Cc2c(-c3cccc(-c4ccccc4)c3)[nH]n(-c3nc(C(=O)O)cs3)c2=O)cc1`, for which the Potency result is “inactive”.
To `O=C(NC1CCCc2c1cnn2-c1ccc(F)cc1F)c1ccn[nH]1` (stereo not given) belongs “inactive”.
Consider `C=C(C)C(=O)OC1[C@@H]2C(=C)C(=O)O[C@@H]2C[C@@H](C)[C@@H]2C=CC(=O)[C@@]12C` (stereo not given in full), for which the Potency result was “inactive”.
Turning to `Cc1ccc(NS(=O)(=O)c2cc3c(cc2NCC(C)(C)O)NC(=O)CC3)cc1C`, the Potency entry is “inactive”.
`CC(=O)Nc1sc2c(c1-c1ccc3nsnc3c1)CCNC2`: the Potency result is “inactive”.
Regarding `CNc1nnc(-c2cccc3ccccc23)o1`, the Potency entry was “inactive”.
Turning to `COc1ccc(NC(=O)CSc2nnc(-c3cccc(S(=O)(=O)N4CCCC4)c3)n2-c2ccccc2)cc1`, the Potency result is “inactive”.
Turning to `C=C1C(=O)O[C@@H]2/C=C(\CO)CC/C=C(\CO)[C@H](OC(C)=O)C(OC(=O)C(C)CC)C12` (stereo not given in full), the Potency result was “inactive”.
In the case of `O=C(O)c1ccc2c(c1)C(=O)N([C@@H](C(=O)O)C(c1ccccc1)c1ccccc1)C2=O`, the Potency result is “inactive”.
In the case of `CCCCNc1nc(C)nc2c1nc(C)n2CCC` it was “inactive”; in that of `C=C1CCC[C@]2(C)C[C@]3(O)OC(=O)C(C)=C3C[C@@H]12`, “inactive”.
`CC(C)(C)OC(=O)CC(=O)NNC(=O)c1nc2ccccc2[nH]1`: the Potency result is “inactive”.
As to `COc1ccc(OCc2nnc3n2N=C(c2ccccc2)CS3)cc1`, the Potency entry is “inactive”.
Consider `O=C(Nc1ccc(-c2nc3ccccc3[nH]2)cc1)c1ccc2cc[nH]c2c1`, for which the Potency result is “inactive”.
To `Cc1ccccc1OC1=NS(=O)(=O)c2ccccc21` belongs “inactive”.
On to `CCCc1c(C(C)C)nc(C(C)C)c([C@@H](C)O)c1-c1ccc(F)cc1O`, for which the Potency entry was “inactive”.

Values taken from PubChem BioAssay (NCATS).
